Screens from PubChem BioAssay.
IP6K1 inhibitor: Primary qHTS assay for small molecule inhibitors of Inositol hexaphosphate kinase 1 (IP6K1); Inositol hexakisphosphate kinase 1 (Homo sapiens), Q92551; IP6K1 kinase, ADP-Glo luminescence, 2 h; stronger effect = lower value; activity change, % (series mostly up to about 58 µM); 140,000 compounds, 0.81% hits; AID 1645851, 2021; in the data active = activity change below about -25%
Target sequence (Q92551 whole entry, looked up): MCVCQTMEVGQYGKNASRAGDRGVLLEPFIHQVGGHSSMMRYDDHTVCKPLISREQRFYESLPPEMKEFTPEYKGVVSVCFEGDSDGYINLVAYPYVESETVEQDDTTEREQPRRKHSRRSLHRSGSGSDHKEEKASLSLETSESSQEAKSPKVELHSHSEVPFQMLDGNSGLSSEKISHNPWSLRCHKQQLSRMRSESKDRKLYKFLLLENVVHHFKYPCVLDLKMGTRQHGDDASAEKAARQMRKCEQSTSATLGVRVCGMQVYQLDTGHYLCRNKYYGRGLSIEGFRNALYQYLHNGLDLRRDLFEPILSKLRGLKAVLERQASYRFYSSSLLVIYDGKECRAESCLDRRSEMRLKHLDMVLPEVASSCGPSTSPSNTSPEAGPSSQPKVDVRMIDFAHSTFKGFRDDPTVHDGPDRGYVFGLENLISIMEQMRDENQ
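ADP-Glo luminescence measures ADP made by human IP6K1 during a 2 h RT reaction with ATP/IP6 (mix at 1.3 mM/130 uM); top library doses 57.5 and 19.1 uM final.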
SNCA expr inhib: Primary qHTS assay for inhibitors of alpha-synuclein gene (SNCA) expression. HEK-293 SNCA-luciferase knock-in, luminescence, 24 h. Potency, µM (series often up to 57.2 µM), most hits filed as inhibitors. 140,000 compounds, 0.17% hits; note: nearly all actives have a fitted effect of over 45% in size
SNCA viab count: GF-AFC viability counterscreen for inhibitors of alpha-synuclein gene (SNCA) expression. HEK-293-SNCA-luc viability, GF-AFC fluorescence, 24 h. Potency, µM (highest dose often 57.1 µM), actives largely listed as cytotoxic. 150,000 compounds, 0.12% hits; note: nearly all actives have a fitted effect of over 30% in size
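Cytotoxicity counterscreen: after 24 h compound treatment of genome-edited SNCA-luciferase HEK-293 cells, live-cell protease substrate GF-AFC read by fluorescence after 30 min; activity scaled between DMSO (0%) and medium-only (-100%), curves Hill-fitted.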
KDM5B inh: Primary screen for KDM5B Histone Demethylases FDH-coupled qHTS; Lysine-specific demethylase 5B (Homo sapiens), Q9UGL1; KDM5B demethylase, FDH-coupled NADH fluorescence (FDH is formaldehyde dehydrogenase); Potency, µM (highest dose often 57.7 µM), most hits filed as inhibitors; 220,000 compounds, 2.6% hits; AID 1347165, 2019; note: nearly all actives have a fitted effect of over 70% in size
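Coupled FDH/NAD⁺ fluorescence readout. KDM5BΔAP 200 nM final; compound titration, 10 min RT preincubation; substrate mix 12.5 µM H3K4me3, 25 µM 2-OG, 50 µM Fe(II), 100 µM ascorbate, 0.25 mM NAD⁺, 0.25 U/mL FDH; ΔRFU over 30 min.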
Each line names hits and unclear results; the compound was inactive in the other large screens. Most compounds without a hit are left out; they make up all but 2.8% or so of the library. Unless noted, calls come from the whole dose curve; as a rule, active = well fitted curve in the direction sought with a large enough effect; inconclusive = small, poorly fitted or top-dose-only effect, or another doubt; inactive = no such curve, though single readings can be large; an effect the other way counts as inactive or inconclusive.

Cc1ccc(S(=O)(=O)c2nc(-c3ccccc3)oc2N2CCCCCC2)cc1	none
Cn1cc(CC(=O)N2CCCc3ncc(C(=O)Nc4cccc(C(F)(F)F)c4)cc32)c2ccccc21	KDM5B inh 22µM
CCc1cnc(N2CCC(Oc3cnc4c(ccn4CCN[S+](C)(=O)[O-])c3)CC2)nc1	KDM5B inh 28µM
CN(C)C[C@@H]1CN(Cc2ccncc2)C[C@H]1NC(=O)c1ccoc1	KDM5B inh inconclusive
COc1ccc(-c2cccc(CCOc3cnc4c(ccn4CC(=O)O)c3)c2)c(C)c1	KDM5B inh 40µM
COc1ccc(-c2cc3nc4c(c(=O)n3[nH]2)CN(C(=O)c2ccc(C)cc2)CC4)cc1	SNCA expr inhib inconclusive, KDM5B inh inconclusive
O=c1[nH]c(-n2cccc2)c(-c2c(-c3ccccc3)[nH]c3[nH]c(=O)[nH]c(=O)c23)c(=O)[nH]1	none (no result: IP6K1 inhibitor, SNCA expr inhib, SNCA viab count)
COc1ccc(-c2nc(C)nc3c2CCN(Cc2ccnn2C)CC3)cc1	KDM5B inh 20µM
COc1cccc(-c2ccc(CN3CCCC3C(=O)NCC3CC3)cc2)c1 (centres undefined)	none (no result: KDM5B inh)
O[C@H]1[C@H](NCc2cnc3ccccc3c2)[C@@H](c2ccc(N3CCOCC3)nc2)C[C@H]1O	SNCA expr inhib inconclusive
COc1ccc(NC(=O)c2c(C)oc3ccn(Cc4cccc(F)c4)c(=O)c23)cc1F	none
COCCN1Cc2ccc(NCC(C)C)nc2C(C)(C(=O)NC2CC2)C1 (centres undefined)	KDM5B inh 32µM
CC(=O)c1ccc(NC(=O)C(C)OC(=O)c2nn(-c3ccccc3)c(=O)c3ccccc23)cc1 (centres undefined)	none (no result: IP6K1 inhibitor, SNCA expr inhib, SNCA viab count)
COc1cccc(CCNC(=O)c2c(C)noc2-c2cc(OC)c(OC)c(OC)c2)c1	KDM5B inh 28µM
Cc1ccc(-n2nc(-c3c(C)nc4scc(CC(=O)NCc5ccco5)n4c3=O)cc2C)cc1	KDM5B inh inconclusive
COc1ccc2[nH]c(=O)c(CCC(=O)NCCN3CCCCCC3)cc2c1	KDM5B inh 28µM
CN1CC(=O)N(C2CCCNC2)Cc2c1ncnc2N1CCc2ccccc2C1 (centres undefined)	KDM5B inh 50µM
O=C(COc1ccc(F)cc1)Nc1cccc(-c2nc3ccccc3o2)c1	none (no result: IP6K1 inhibitor, SNCA expr inhib, SNCA viab count)
COC[C@@H]1CCCN1Cc1cc2cc3c(cc2[nH]c1=O)OCO3	KDM5B inh 28.2µM
COCc1nc2nc(-c3ccccc3)c(-c3cccc([S+](C)(=O)[O-])c3)cc2n1C	KDM5B inh inconclusive
COc1cccc(CCC(=O)N[C@@H]2COCC[C@@H]2Oc2cccc(F)c2)c1	none
CCc1ccc(C2c3c(-c4ccccc4)n[nH]c3C(=O)N2c2ccc(C(=O)O)cc2)cc1 (centres undefined)	SNCA expr inhib inconclusive
Cn1ccc2ccc(C(=O)N3CCN(CCOc4ccccc4)CC3)cc21	KDM5B inh 28µM
N#C/C(=C\c1ccc(-c2ccccc2Cl)o1)c1ccccc1	none (no result: IP6K1 inhibitor, SNCA expr inhib, SNCA viab count)
Cc1nc2scc(CC(=O)NCc3ccco3)n2c(=O)c1-c1cc(C)n(-c2cc(F)ccc2F)n1	KDM5B inh 25µM
O=C(NCc1cccc(F)c1)c1ccc(N2CC3CC(C2)[C@H]2CCCC(=O)N2C3)nc1 (some centres undefined)	none
CNC(=O)[C@@H]1CN(C(=O)C2(c3ccc(OC)cc3)CC2)C[C@H]1CO	none
Cn1ncc2c(C(=O)N3CCCCC3)cc(-c3ccc(C(F)(F)F)cc3)nc21	none (no result: SNCA expr inhib, SNCA viab count, KDM5B inh)
CCc1nc2c(=O)n(CC(=O)NC(C)c3ccccc3)nc(C)c2s1 (centres undefined)	none
CCc1ccccc1NC(=O)Cn1nc(C)c2ccccc21	none (no result: IP6K1 inhibitor, SNCA expr inhib, SNCA viab count)
COc1ccc(-c2cc3nc4c(c(=O)n3[nH]2)CN(C(=O)Cc2ccc(NC(C)=O)cc2)CC4)cc1	SNCA expr inhib 8.91µM, KDM5B inh 14.1µM
COc1ccc(-c2noc([C@@H]3C[C@@H](O)CN3Cc3ccc(S(C)(=O)=O)cc3)n2)cc1	KDM5B inh inconclusive
CC(=O)Nc1ccc(C2(C(=O)N3CCN(c4ccccc4)CC3)CCCCC2)cc1	none
CCC(C)C(=O)Nc1c(C(=O)OC)n(CC2CCCO2)c2ncc(NC(C)CO)cc12 (centres undefined)	KDM5B inh 28µM
Cn1ncc2c(C(=O)NCc3ccc(Cl)cc3)cc(-c3cccc(F)c3)nc21	none (no result: SNCA expr inhib, SNCA viab count, KDM5B inh)
Cc1cn2nc(C(=O)NCc3ccccc3Cl)cc2c(N2CCCC2)n1	none
O=C(CN1CC(=O)NC1=O)NCc1ccc2[nH]c3c(c2c1)CCCCCC3	KDM5B inh 22.4µM
Cc1ccc(-c2cccc(CN3CCCC(NC(=O)Nc4ccc(Cl)cc4)C3)c2)cc1Cl (centres undefined)	none (no result: SNCA expr inhib, SNCA viab count, KDM5B inh)
O=C(O)c1ccc(-c2ccc(N3CCCCCC3)nc2)cc1	KDM5B inh inconclusive
CN(C)CCOCC1(C)COc2ccc(C(=O)NCc3cccc(F)c3)cc2N1 (centres undefined)	KDM5B inh 39.8µM
O=C(NC1CCN(c2nccc(Nc3ccccc3Cl)n2)CC1)C1CC1	none (no result: KDM5B inh)
CSc1ccc(-c2cccc(CN3CCC(N[S+](=O)([O-])c4ccc(C)cc4)CC3)c2)cc1	none (no result: SNCA expr inhib, SNCA viab count, KDM5B inh)
O=C(c1nc(-c2ccc(F)cc2)c2ccccn12)N1CCCC1	none
COc1nc2c(cc1CNC(=O)CC1CCCCC1)C(=O)N(C1CCCC1)C2	none
COc1ccc2c(c1)CCN=C2C[C@H]1CN(C(=O)Cc2cccs2)CC[C@H]1CC(=O)O	KDM5B inh 35.5µM
Cc1ccc(Nc2ccnc(N3CCC(NC(=O)Cc4ccccn4)CC3)n2)cc1	none (no result: KDM5B inh)
CCCNc1cc(N2CCC(CCC(=O)O)CC2)ncn1	SNCA expr inhib 1.1µM
O=C(Nc1ncc(-c2cccc(F)c2)c2c1OCC2)c1ccc(F)c(Cl)c1	KDM5B inh 22µM
O=C(c1ccc(F)cc1)N1C[C@@H]2C[C@H](C1)c1ccc(NS(=O)(=O)c3cccc(F)c3)c(=O)n1C2	KDM5B inh inconclusive
CC(C)C[C@@H](C=O)NC(=O)[C@H](CC(C)C)NC(=O)[C@H](CC(C)C)NC(=O)OCc1ccccc1	SNCA expr inhib 0.607µM, SNCA viab count inconclusive (no result: IP6K1 inhibitor, KDM5B inh)
O=C(NCCN1CCOCC1)c1ccc(-c2ccc(N3CCSCC3)nc2)cc1	KDM5B inh 28µM
Cc1cccc(-n2ncc3c(N4CCCC(C)C4)ncnc32)c1 (centres undefined)	SNCA expr inhib 4µM, KDM5B inh inconclusive
c1ccc(CN2CCCCC2c2nc(CCOCC3CCCC3)no2)nc1 (centres undefined)	SNCA expr inhib 22µM, KDM5B inh inconclusive
COc1ccc(-c2nc(C(=O)NCc3cccnc3)n3ccccc23)cc1	KDM5B inh 28µM
c1ccc(Nc2cc3c(cn2)CN(Cc2ccccn2)CCN3)cc1	KDM5B inh 32µM
Cn1ncc2c(C(=O)NCc3ccccc3)cc(-c3ccccc3F)nc21	none (no result: SNCA expr inhib, SNCA viab count, KDM5B inh)
CC1Oc2ccc(NC(=O)c3ccccc3)cc2CN(Cc2ccc(Cl)cc2)C1=O (centres undefined)	SNCA viab count inconclusive, KDM5B inh inconclusive
